In the supplement of paper PMC3334620:
Whole data set: some 33,000 sequences, median “E-score (-0.5 to 0.5)” near -0.01, cut for the highest 2% near 0.26. The entries come from a sample that favours the highest values as a whole.

Molecular target: Ste12 (UniProt P13574)
Assay: PBM E-score (8-mer binding enrichment) (E-score (-0.5 to 0.5)); higher = stronger / more preferred TF binding
Conditions: protein concentration: 200 nM; construct: GST-DNA-binding domain
Method in brief: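 Masliner-normalised scans of fluorescent anti-GST signal were the basis for scoring. That signal came from GST-tagged yeast transcription factors applied at about 100-200 nM to double-stranded universal all-10-mer Agilent arrays on fresh or once-stripped slides. Each ungapped eight-base word, pooled with its reverse complement, received an E-score from the Universal PBM Analysis Suite.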

Chain of UniProt P13574 (P13574 whole entry): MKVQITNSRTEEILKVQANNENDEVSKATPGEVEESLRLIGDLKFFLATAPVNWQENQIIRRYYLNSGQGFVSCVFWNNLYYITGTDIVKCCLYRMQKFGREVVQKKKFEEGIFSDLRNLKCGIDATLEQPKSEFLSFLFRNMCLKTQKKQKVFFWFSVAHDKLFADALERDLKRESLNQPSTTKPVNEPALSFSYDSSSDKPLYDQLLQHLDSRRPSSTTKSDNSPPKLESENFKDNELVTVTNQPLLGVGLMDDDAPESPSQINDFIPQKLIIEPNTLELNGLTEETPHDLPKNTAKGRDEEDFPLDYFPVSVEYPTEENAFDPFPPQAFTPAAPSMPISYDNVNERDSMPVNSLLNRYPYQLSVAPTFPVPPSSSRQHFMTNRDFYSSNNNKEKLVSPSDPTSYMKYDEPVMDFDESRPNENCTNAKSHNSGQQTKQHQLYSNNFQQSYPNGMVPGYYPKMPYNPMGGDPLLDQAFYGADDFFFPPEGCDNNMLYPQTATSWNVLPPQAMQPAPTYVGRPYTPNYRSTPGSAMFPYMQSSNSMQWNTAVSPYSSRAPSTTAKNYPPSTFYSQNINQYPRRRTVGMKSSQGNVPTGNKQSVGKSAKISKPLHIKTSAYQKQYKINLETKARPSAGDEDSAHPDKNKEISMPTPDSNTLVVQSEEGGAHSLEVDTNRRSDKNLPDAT

| Sequence | PBM E-score |
| --- | --- |
| CGCGTTTC | 0.234 |
| AAGTTTCA | 0.437 |
| ATAAAAAT | 0.241 |
| AGGGGCGA | 0.165 |
| ATGGACGG | -0.00997 |
| CTAAAACC | 0.192 |
| CCAGCTAC | -0.091 |
| GTGAAAAC | 0.0815 |
| CATTTCAC | 0.099 |
| CGTTTTAG | 0.215 |
| CGTTACAG | 0.146 |
| CATTTTAG | 0.267 |
| CAGCGACC | -0.0234 |
| CCATTGCA | 0.0632 |
| CGTTACAC | 0.122 |
| CAACATCA | 0.0676 |
| CACATTAA | 0.0442 |
| CAATACAA | 0.294 |
| GGAAAAGA | 0.05 |
| TATGATAA | 0.131 |
| CGTTTAGC | -0.0383 |
| GGCCCGAC | 0.15 |
| AACGTTTA | 0.00807 |
| TGCTGAAA | 0.24 |
| AGTGTTTC | 0.332 |
| GATAAACA | 0.096 |

| Sequence | PBM E-score |
| --- | --- |
| CCTCCCAA | -0.136 |
| CTTAATAC | 0.207 |
| CGCTAGTC | -0.27 |
| CTTCAAAC | 0.218 |
| TCACAAAA | 0.271 |
| GCGTGAAC | -0.0471 |
| CAGGTAAA | 0.248 |
| AAGCTCGT | -0.195 |
| ACATGAAA | 0.283 |
| ATGGGAAT | -0.202 |
| CCCGTTTA | 0.0626 |
| GATTGAAA | 0.243 |
| ACTCCCCG | 0.07 |
| GCCCACCC | 0.344 |
| CATAAAAC | 0.28 |
| TTAATTAA | 0.245 |
| ATTGAAGA | 0.00866 |
| GCCCTGGA | -0.235 |
| CTGGTCGC | 0.0843 |
| GAGCTCCC | -0.0992 |
| ACTTTCAT | -0.0303 |
| AGCTGATG | 0.129 |
| AATGAAAA | 0.292 |
| CTAAAACA | 0.355 |
| GCTTGAAA | 0.198 |
| AGGGCTCC | -0.236 |

| Sequence | PBM E-score |
| --- | --- |
| AAACATGT | 0.301 |
| ACCCAAAC | 0.285 |
| GTATCAGA | 0.119 |
| TCTGAAGA | -0.149 |
| AATCAACA | 0.29 |
| TATAAAAA | 0.27 |
| AAACAAGC | 0.202 |
| CAATCCCC | 0.0988 |
| GGTTGAAC | -0.0192 |
| CGCCGGCC | -0.00587 |
| CGCGGGTA | 0.0349 |
| TTTGAAAA | 0.309 |
| ACAAACAC | 0.266 |
| AAGTAACA | 0.291 |
| CGATAAAA | 0.171 |
| GGAAGGGA | -0.106 |
| CGTCACCC | 0.0725 |
| CAAGACTG | -0.101 |
| TTGGAAAA | 0.177 |
| GCGCGCGC | 0.353 |
| ACACATAA | 0.19 |
| AAATTTAC | 0.197 |
| AACAATTC | 0.124 |
| AAACATAA | 0.306 |
| AAAATGCA | 0.00439 |
| ATAACAGA | 0.115 |

| Sequence | PBM E-score |
| --- | --- |
| ACTGTGAA | 0.27 |
| AAAGTCGC | 0.282 |
| AGCCTCTC | -0.234 |
| GCAATCCC | 0.0206 |
| AACAGAAA | 0.311 |
| CTAGTGTA | 0.129 |
| AAAAAAAC | 0.331 |
| ATTCGAAC | 0.105 |
| CCGGCCCG | 0.00367 |
| CTCTAGAG | -0.162 |
| GAAACAAA | 0.345 |
| CAAATAAG | 0.0883 |
| ATGATTGC | 0.146 |
| GGGTTTAA | 0.215 |
| TTGAAAAA | 0.323 |
| CGCCCCTC | 0.351 |
| ACGCAGGG | -0.0649 |
| TAGTAAAA | 0.211 |
| CAACAGAC | -0.018 |
| ACTGGGTG | -0.107 |
| CACTTTAA | 0.159 |
| ATTTTGTG | 0.281 |
| TATAATAA | 0.141 |
| CGGTGGGA | 0.033 |
| AAACACTC | 0.288 |
| CTCCTCAG | -0.11 |

| Sequence | PBM E-score |
| --- | --- |
| GGCCACCA | 0.0635 |
| CGCCTACA | 0.0882 |
| CAACACTA | 0.0388 |
| CCCCACCC | 0.361 |
| AAATAAAT | 0.169 |
| ATCTGAAT | 0.0272 |
| AAAACTCG | 0.125 |
| AAATATAC | 0.225 |
| AAAAGTGA | 0.267 |
| CAGGTTCA | -0.0316 |
| GATAAACC | 0.0557 |
| TCCCCACA | -0.0875 |
| GTAGCTAC | -0.201 |
| CAAACCCA | 0.262 |
| GCAAAGCA | -0.148 |
| CAAATATA | 0.0746 |
| CTCACTAC | 0.00581 |
| TCCACAGA | 0.124 |
| AGTTAAAT | 0.163 |
| AATTTTTC | 0.181 |
| ACTTTGAC | -0.101 |
| ATATATAA | 0.273 |
| AGTTATAA | 0.133 |
| CTTTCATA | 0.205 |
| AAACGATT | 0.165 |
| CTTTAAAG | -0.0155 |

| Sequence | PBM E-score |
| --- | --- |
| TCTGAAAA | 0.12 |
| GAAACACC | 0.311 |
| AAGTTGCA | -0.0946 |
| GGATGAAC | -0.196 |
| CAAAGTAA | 0.125 |
| AAACGTTT | 0.283 |
| GAAATTAC | 0.176 |
| AACAAGTT | 0.154 |
| CCGGTCGC | -0.0319 |
| CGCCGCCC | 0.239 |
| ACAGGATG | 0.0588 |
| CAATATAG | 0.117 |
| AAGGTTCG | -0.185 |
| ACCAAAGA | 0.158 |
| ATTTAAAC | 0.207 |
| GAAACGCA | 0.323 |
| CAAATCGA | 0.0344 |
| CTGAAAAC | 0.0248 |
| CCTCTTTC | -0.0876 |
| ACTTGAAA | 0.314 |
| TTTCAAAA | 0.343 |
| ACAGCCGT | -0.0628 |
| CGCAGAAC | -0.122 |
| AGGTTACT | 0.0862 |
| TAATTTAA | 0.3 |
| AAAAATCT | 0.318 |

| Sequence | PBM E-score |
| --- | --- |
| AGTTTTGA | 0.148 |
| ATTATCCA | 0.0202 |
| TATTAATA | 0.336 |
| AGTGAACG | -0.109 |
| AATGAAAG | 0.0381 |
| TCAAACCA | 0.278 |
| GGCTACCC | -0.285 |
| CTTTTAAA | 0.255 |
| ATGAAAAG | -0.0787 |
| TAAGCCAA | 0.00854 |
| GAAAAATA | 0.217 |
| GTGCGCAA | -0.0274 |
| GGGGCGTA | 0.282 |
| TTAAATAA | 0.249 |
| GAATAATC | 0.00357 |
| ATATCAAA | 0.3 |
| CTATTAAA | 0.219 |
| CCGGCTCC | -0.0246 |
| AAAGATAT | 0.273 |
| GCGTAACA | -0.0008 |
| CCAGGCTC | -0.124 |
| ATGGCCGC | -0.0598 |
| CACCTATC | 0.0217 |
| CAGTTAGC | -0.218 |
| ATTGGGAA | 0.0116 |
| AACAAGTA | 0.00602 |

| Sequence | PBM E-score |
| --- | --- |
| ATCCGATC | 0.162 |
| TTAACTAA | 0.221 |
| AACAGAGT | 0.173 |
| CCGCCAGG | -0.206 |
| ATACATAA | 0.21 |
| GCCAACTA | -0.196 |
| AGTTTCAC | 0.338 |
| ACATCCCT | -0.0649 |
| ATAACTCA | 0.044 |
| AGCCCCTC | -0.00471 |
| GGTAAACA | 0.28 |
| ACCTGCAA | -0.0499 |
| CGATAGTC | -0.186 |
| AAAAATTA | 0.326 |
| GGATAAAC | 0.135 |
| AACAGAAG | -0.0718 |
| AGTTTCCG | 0.148 |
| ATCGAAAA | 0.125 |
| AAAACCAA | 0.209 |
| ATAAATGA | 0.189 |
| TAACAATA | 0.239 |
| ACCCACCA | 0.0136 |
| GAATTTAA | 0.0395 |
| AATTTTAG | 0.105 |
| AATTGAAT | 0.131 |
| ATAATAAA | 0.255 |

| Sequence | PBM E-score |
| --- | --- |
| CAGTTACA | 0.0929 |
| CCTGCAGG | -0.16 |
| AAACTGTT | 0.162 |
| AACAATAC | 0.0824 |
| GTCCATAA | -0.172 |
| CCCTGAAC | 0.0241 |
| TAGATCGA | 0.0552 |
| GGTTCTCA | 0.0128 |
| AAGAAGAG | -0.00818 |
| GCCCTCCC | 0.115 |
| ATGATACG | 0.25 |
| AGTTTCTA | 0.16 |
| TCCCGCCA | 0.101 |
| AAAATTAC | 0.188 |
| ACACAAAT | 0.108 |
| GCTTAAAA | 0.31 |
| CCGGGCAA | -0.0289 |
| ACGCCCAC | 0.117 |
| ACGTAGCG | -0.0127 |
| CTGAAATA | 0.202 |
